# Experimental data taken from PubChem BioAssay (Tox21).
# Inconclusive results are not listed. Where a call stands in place of a potency, no number is given. A structure can be active in one record and inactive in another. Calls of active or inactive are those of the source. Unless noted, calls follow the shape of the full dose curve.
# Key:
# [1] = Nuclear factor erythroid 2-related factor 2/antioxidant responsive element (Nrf2/ARE) small molecule agonists: luciferase reporter gene qHTS assay in human keratinocytes (AID 1919969); also: nearly all actives have a fitted effect of over 35% in size; also: potency is read from the fitted curve at half-maximal effect
# [2] = target: Gonadotropin-releasing hormone receptor (Homo sapiens) (UniProt P30968); experiment: Human gonadotropin-releasing hormone receptor (GnRHR) small molecule agonists, calcium flux assay in GnRHR-HEK293 cells (AID 1920063); also: nearly all actives have a fitted effect of over 35% in size; also: potency is read from the fitted curve at half-maximal effect
# Chain of Gonadotropin-releasing hormone receptor (Homo sapiens) (P30968 whole entry, looked up): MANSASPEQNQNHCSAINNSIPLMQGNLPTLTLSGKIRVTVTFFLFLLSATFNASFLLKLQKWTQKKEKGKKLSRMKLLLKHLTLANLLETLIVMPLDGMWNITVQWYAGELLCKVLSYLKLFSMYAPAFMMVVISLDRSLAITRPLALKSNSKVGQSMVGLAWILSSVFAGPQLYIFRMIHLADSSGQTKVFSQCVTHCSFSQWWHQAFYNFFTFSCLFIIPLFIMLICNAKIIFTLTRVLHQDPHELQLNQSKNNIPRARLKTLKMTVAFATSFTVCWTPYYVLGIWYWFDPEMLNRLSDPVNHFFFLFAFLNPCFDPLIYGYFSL
# Procedure, shortened: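 Intracellular calcium rise is the read-out: engineered human GnRHR HEK293 cells, dye-loaded, are exposed to DMSO-dissolved compounds and fluorescence at Ex/Em 480/540 is tracked for 3 min.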
# [3] = G protein-coupled receptor (GPCR) small molecule agonists, calcium flux assay: HEK293 wild type cell line counter screen (AID 1920065)
# Procedure, shortened: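 Fluorescence intensity signals activation. After overnight (18 h) culture and a 1 h calcium dye load at 37 C, compounds are added by pin tool and the plate read at 480/540 nm for 3 min in 1 s steps.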
# [4] = p53 small molecule agonists, cell-based qHTS assay with human liver microsomes: qHTS cell viability counter screen (AID 1963579); also: nearly all actives have a fitted effect of over 45% in size; also: potency is read from the fitted curve at half-maximal effect
# Procedure, shortened: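 Seed p53RE-bla cells at 4,000 per well; incubate 5 h at 37 C; add compound, human liver microsomes and NADPH; incubate 16 h at 37 C; add CellTiter-Glo; after 30 min at room temperature, read luminescence.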
# [5] = p53 small molecule agonists, cell-based qHTS assay with rat liver microsomes: qHTS cell viability counter screen (AID 1963580); also: nearly all actives have a fitted effect of over 45% in size
# Procedure, shortened: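 Cytotoxicity counter screen: intracellular ATP measured by CellTiter-Glo luminescence in the same wells as the beta-lactamase reporter read, on HCT-116 p53RE-bla cells exposed 16 h at 37 C to compounds with rat liver microsomes and NADPH, each 0.5 mg/mL final.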
# [6] = p53 small molecule agonists, cell-based qHTS assay: qHTS cell viability counter screen (AID 1963581); also: nearly all actives have a fitted effect of over 45% in size
# Procedure, shortened: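 Luminescence from CellTiter-Glo, reflecting ATP content, serves as the cytotoxicity measure; it is taken after the 2 h reporter substrate step in HCT-116 p53RE-bla cells dosed for 16 h at 37 C.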
# [7] = target: 5-hydroxytryptamine receptor 2A (Homo sapiens) (UniProt P28223); experiment: 5-hydroxytryptamine receptor 2A (HTR2A) small molecule antagonists, cell-based qHTS assay (AID 1963586); also: nearly all actives have a fitted effect of over 45% in size; also: potency is read from the fitted curve at half-maximal effect
# Chain of 5-hydroxytryptamine receptor 2A (Homo sapiens) (P28223 whole entry, looked up): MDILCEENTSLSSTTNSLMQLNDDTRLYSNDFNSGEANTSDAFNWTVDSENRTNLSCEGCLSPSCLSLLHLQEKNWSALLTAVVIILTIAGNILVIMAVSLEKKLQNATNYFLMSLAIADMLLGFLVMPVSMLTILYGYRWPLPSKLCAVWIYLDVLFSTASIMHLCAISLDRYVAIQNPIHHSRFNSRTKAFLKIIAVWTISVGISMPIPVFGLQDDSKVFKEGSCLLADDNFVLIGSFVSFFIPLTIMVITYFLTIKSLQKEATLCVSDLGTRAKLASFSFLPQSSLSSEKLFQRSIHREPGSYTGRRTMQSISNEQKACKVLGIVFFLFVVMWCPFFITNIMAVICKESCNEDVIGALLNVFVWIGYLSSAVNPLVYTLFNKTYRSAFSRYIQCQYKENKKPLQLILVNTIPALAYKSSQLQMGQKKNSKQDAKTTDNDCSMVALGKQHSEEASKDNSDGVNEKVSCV
# Procedure, shortened: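 CHO cells stably expressing human HTR2A were plated for 18 h at 37 C, then loaded with calcium dye for 1 h. Compounds were preincubated 5 min at room temperature before DOI (4 nM solution) was added. Kinetic fluorescence was read for 3 min.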
# [8] = target: 5-hydroxytryptamine receptor 2A (Homo sapiens) (UniProt P28223); experiment: 5-hydroxytryptamine receptor 2A (HTR2A) small molecule agonists, cell-based qHTS assay (AID 1963587); also: nearly all actives have a fitted effect of over 30% in size; also: potency is read from the fitted curve at half-maximal effect
# Procedure, shortened: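 CHO cells stably expressing human HTR2A, plated 18 h, loaded with calcium dye 1 h at 37 C. Agonist mode: compounds added and intracellular calcium fluorescence recorded kinetically for 2 min at 1 sec intervals.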
# [9] = target: Muscarinic acetylcholine receptor M1 (Homo sapiens) (UniProt P11229); experiment: Cholinergic receptor muscarinic 1 (CHRM1) small molecule antagonists, cell-based qHTS assay (AID 1963588); also: nearly all actives have a fitted effect of over 40% in size
# Chain of Muscarinic acetylcholine receptor M1 (Homo sapiens) (P11229 whole entry, looked up): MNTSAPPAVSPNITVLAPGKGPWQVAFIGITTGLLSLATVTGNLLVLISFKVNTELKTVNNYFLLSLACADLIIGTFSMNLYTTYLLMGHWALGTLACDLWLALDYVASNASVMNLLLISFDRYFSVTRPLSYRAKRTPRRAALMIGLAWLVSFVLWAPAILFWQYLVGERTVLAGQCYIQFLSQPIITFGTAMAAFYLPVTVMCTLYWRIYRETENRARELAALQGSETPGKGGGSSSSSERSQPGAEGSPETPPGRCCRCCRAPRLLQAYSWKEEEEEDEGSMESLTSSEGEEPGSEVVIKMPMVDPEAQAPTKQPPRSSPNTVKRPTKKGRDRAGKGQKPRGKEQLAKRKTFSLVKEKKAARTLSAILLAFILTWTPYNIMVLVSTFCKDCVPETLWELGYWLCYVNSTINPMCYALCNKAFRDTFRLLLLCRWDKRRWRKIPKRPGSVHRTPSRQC
# Procedure, shortened: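 Compounds were tested at 15 concentrations in three independent runs. Dye-loaded CHRM1-CHO cells were exposed 5 min at room temperature before stimulation by acetylcholine added at 50nM. Intracellular calcium was read kinetically on FDSS for 3 min.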
# [10] = cAMP Responsive Elements (CRE) small molecule antagonists, cell-based qHTS assay (AID 1963591; active = well fitted inhibition curve with a large enough effect in the signal ratio in the repeat runs, not every such curve was filed as active; the % refers to the signal ratio)
# Procedure, shortened: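 Stimulation used NKH477 at a final 0.25 uM for 3 h in compound-treated CRE-bla HEK293T cells, seeded 18 h beforehand. Reporter activity was measured with LiveBLAzer B/G FRET substrate after 2 h at room temperature.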
# [11] = target: Beta-2 adrenergic receptor (Homo sapiens) (UniProt P07550); experiment: Adrenergic beta2 receptor (ADRB2) small molecule antagonists, cell-based qHTS assay (AID 1963592); also: series mostly up to about 92 µM; nearly all actives have a fitted effect of over 50% in size
# Chain of Beta-2 adrenergic receptor (Homo sapiens) (P07550 whole entry, looked up): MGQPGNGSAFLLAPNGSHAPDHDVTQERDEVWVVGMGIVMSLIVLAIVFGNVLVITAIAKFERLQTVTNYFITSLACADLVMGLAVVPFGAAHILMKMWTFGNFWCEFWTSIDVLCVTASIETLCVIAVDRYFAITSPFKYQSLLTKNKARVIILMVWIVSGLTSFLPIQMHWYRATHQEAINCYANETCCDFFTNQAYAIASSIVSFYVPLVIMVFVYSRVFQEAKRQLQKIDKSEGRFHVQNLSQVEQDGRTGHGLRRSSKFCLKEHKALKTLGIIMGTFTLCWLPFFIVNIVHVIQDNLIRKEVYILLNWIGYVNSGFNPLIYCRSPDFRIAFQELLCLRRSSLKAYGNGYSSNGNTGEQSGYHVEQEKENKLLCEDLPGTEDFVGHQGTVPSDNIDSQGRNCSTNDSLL
# Procedure, shortened: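 Assay format: CHO-ADRB2 cells, 18-20hr seeding at 37C/5% CO2, then compound plus 1nM isoproterenol agonist mix for 0.5hr RT. Homogeneous time-resolved fluorescence cAMP detection after 1hr, expressed as 665/615 nm ratio.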
# [12] = target: Beta-2 adrenergic receptor (Homo sapiens) (UniProt P07550); experiment: Adrenergic beta2 receptor (ADRB2) small molecule agonists, cell-based qHTS assay (AID 1963593);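 also: CHO cells stably overexpressing human ADRB2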
# Procedure, shortened: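 CHO cells stably over-expressing ADRB2 were plated overnight at 37C, then dosed with compounds plus a stimulation mix containing 100uM IBMX and 25uM Ro-20-1724 for 0.5hr at room temperature. cAMP was measured by HTRF competition, 1hr.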
# [13] = target: D(2) dopamine receptor (Homo sapiens) (UniProt P14416); experiment: Dopamine D2 receptor (DRD2) small molecule agonists, cell-based qHTS assay (AID 1963594); also: nearly all actives have a fitted effect of over 35% in size
# Chain of D(2) dopamine receptor (Homo sapiens) (P14416 whole entry, looked up): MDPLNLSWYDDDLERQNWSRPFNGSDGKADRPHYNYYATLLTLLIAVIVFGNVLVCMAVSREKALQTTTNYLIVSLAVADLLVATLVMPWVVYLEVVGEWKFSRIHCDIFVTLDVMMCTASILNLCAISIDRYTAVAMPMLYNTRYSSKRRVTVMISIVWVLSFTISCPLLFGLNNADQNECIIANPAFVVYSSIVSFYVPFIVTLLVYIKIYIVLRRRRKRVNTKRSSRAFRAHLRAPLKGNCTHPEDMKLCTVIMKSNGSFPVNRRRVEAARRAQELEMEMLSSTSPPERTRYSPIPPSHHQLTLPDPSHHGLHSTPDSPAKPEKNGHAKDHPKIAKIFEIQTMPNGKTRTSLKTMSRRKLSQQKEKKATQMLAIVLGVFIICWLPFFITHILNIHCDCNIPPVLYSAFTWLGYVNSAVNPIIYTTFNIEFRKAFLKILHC
# Procedure, shortened: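 HEK293 cells stably expressing human DRD2, pre-treated with PDE inhibitor Ro20-1724 (0.1 mM final) and compound 10 min at room temperature, then stimulated with NKH477 (200nM […]) for 30 min. cAMP read by HTRF (665/620 nm).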
# [14] = target: D(2) dopamine receptor (Homo sapiens) (UniProt P14416); experiment: Dopamine D2 receptor (DRD2) small molecule antagonists, cell-based qHTS assay (AID 1963595; active = well fitted inhibition curve with a large enough effect in the signal ratio in the repeat runs, with a control signal flat; the % refers to the signal ratio)
# Procedure, shortened: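 Human DRD2 antagonist qHTS measuring cAMP by HTRF. The cells are exposed to compound for 10 min, then to NKH477 (200 nM) and quinpirole (12 nM) for 30 min at RT, with Ro20-1724 (0.1 mM) present throughout.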
# [15] = target: Muscarinic acetylcholine receptor M1 (Homo sapiens) (UniProt P11229); experiment: Cholinergic receptor muscarinic 1 (CHRM1) small molecule agonists, cell-based qHTS assay (AID 1963589); also: nearly all actives have a fitted effect of over 35% in size; also: potency is read from the fitted curve at half-maximal effect
# Procedure, shortened: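 Fluorescent calcium dye reports M1 activation in stably transfected CHO cells. Compounds, 15 concentrations, added after 1 h dye loading at 37 C; kinetic reading at 1 sec intervals.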
# [16] = cAMP Responsive Elements (CRE) small molecule agonists, cell-based qHTS assay (AID 1963590)
# Procedure, shortened: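 Compound exposure lasted 3 h at 37 C/5% CO2 in CRE-bla HEK 293T cells grown in assay medium with 10% dialyzed FBS and 25 mM HEPES. Reporter signal came from LiveBLAzer B/G FRET substrate, 2 h, room temperature.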
# [17] = target: KiSS-1 receptor (Homo sapiens) (UniProt Q969F8); experiment: Human kisspeptin (KISS1R) small molecule agonists, calcium flux assay in KISS1R-HEK293 cells (AID 1920064; active = well fitted activation curve with a large enough effect in the repeat runs; also: potency is read from the fitted curve at half-maximal effect)
# Chain of KiSS-1 receptor (Homo sapiens) (Q969F8 whole entry, looked up): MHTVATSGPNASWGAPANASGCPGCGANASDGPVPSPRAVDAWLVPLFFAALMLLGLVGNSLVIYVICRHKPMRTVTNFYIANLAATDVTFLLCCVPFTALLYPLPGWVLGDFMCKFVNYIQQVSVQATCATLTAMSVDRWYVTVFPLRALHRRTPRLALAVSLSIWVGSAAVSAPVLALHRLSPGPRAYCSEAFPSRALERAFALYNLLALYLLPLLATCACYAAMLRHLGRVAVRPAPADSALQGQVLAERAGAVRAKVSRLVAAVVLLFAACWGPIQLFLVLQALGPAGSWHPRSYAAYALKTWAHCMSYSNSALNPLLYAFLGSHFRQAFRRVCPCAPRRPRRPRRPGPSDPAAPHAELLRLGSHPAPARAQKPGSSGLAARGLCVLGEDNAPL
# Procedure, shortened: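 Concentration-response testing used 15 concentrations in triplicate on human KISS1R-expressing HEK293 cells. Calcium-dependent fluorescence (Ex/Em 480/540) was followed kinetically for 3 min after compound transfer.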
# [18] = p53 small molecule agonists, cell-based qHTS assay with human liver microsomes (AID 1963577)
# Procedure, shortened: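 Cells carrying a p53-responsive bla reporter were rested 5 h (37 C, 5% CO2) before compound transfer. Human liver microsomes plus NADPH, 0.5 mg/mL final apiece, supplied metabolism during the 16 h 37 C exposure.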
# [19] = p53 small molecule agonists, cell-based qHTS assay with rat liver microsomes (AID 1963578)
# Procedure, shortened: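 Fluorescence from a beta-lactamase reporter under a p53 response element was measured after cells had been incubated 16 h at 37 C with test compound and rat liver microsomes plus NADPH (0.5 mg/mL final each).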
# [20] = p53 small molecule agonists, cell-based qHTS assay (AID 1963582; active = well fitted activation curve with a large enough effect in the signal ratio in the repeat runs, not every such curve was filed as active; the % refers to the signal ratio)
# Procedure, shortened: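 After plating, p53RE-bla cells sat 5 h in the incubator; compounds or DMSO vehicle were pinned in; a 16 h incubation at 37 C followed; FRET substrate was added and, 2 h later at RT, fluorescence was measured.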
smiles,measurement,setting,value
CC(=O)SCC(CC(=O)c1ccc(C)cc1)C(=O)O (stereo unspecified),Potency,[1],inactive
same,Potency,[2],inactive
same,Potency,[3],inactive
same,Potency,[4],inactive
same,Potency,[5],inactive
same,Potency,[6],inactive
same,Potency,[7],inactive
same,Potency,[8],inactive
same,Potency,[9],inactive
same,Potency,[10],inactive
same,Potency,[11],inactive
same,Potency,[12],inactive
same,Potency,[13],inactive
same,Potency,[14],inactive
OCCN1CCOCC1,Potency,[1],inactive
same,Potency,[2],inactive
same,Potency,[4],inactive
same,Potency,[5],inactive
same,Potency,[6],inactive
same,Potency,[7],inactive
same,Potency,[8],inactive
same,Potency,[9],inactive
same,Potency,[15],inactive
same,Potency,[16],inactive
same,Potency,[10],inactive
same,Potency,[11],inactive
same,Potency,[13],inactive
same,Potency,[14],inactive
CCCCCCOC(=O)c1ccc(O)cc1,Potency,[1],19.4 µM (active) and inactive
same,Potency,[17],inactive
same,Potency,[3],inactive
same,Potency,[18],inactive
same,Potency,[19],inactive
same,Potency,[4],inactive
same,Potency,[5],inactive
same,Potency,[6],inactive
same,Potency,[20],inactive
same,Potency,[8],inactive
same,Potency,[9],inactive
same,Potency,[15],inactive
same,Potency,[11],inactive
same,Potency,[12],inactive
same,Potency,[13],inactive
Nc1ccc2c3c(cccc13)-c1ccccc1-2,Potency,[1],inactive
same,Potency,[2],35.1 µM (active)
same,Potency,[17],55.5 µM (active)
same,Potency,[4],inactive
same,Potency,[5],inactive
same,Potency,[7],inactive
same,Potency,[8],24.8 µM (active)
same,Potency,[9],inactive
same,Potency,[15],49.5 µM (active)
same,Potency,[11],inactive
same,Potency,[13],inactive
same,Potency,[14],inactive
OC(CCN1CCCCC1)(c1ccccc1)C1CCCCC1 (stereo unspecified),Potency,[1],inactive
same,Potency,[2],inactive
same,Potency,[3],inactive
same,Potency,[4],inactive
same,Potency,[5],inactive
same,Potency,[6],inactive
same,Potency,[11],inactive
same,Potency,[13],inactive
CN(C)c1ccc(SC#N)cc1,Potency,[1],24.3 µM (active)
same,Potency,[17],inactive
same,Potency,[3],inactive
same,Potency,[18],inactive
same,Potency,[19],inactive
same,Potency,[4],inactive
same,Potency,[5],inactive
same,Potency,[6],inactive
same,Potency,[20],inactive
same,Potency,[7],inactive
same,Potency,[8],inactive
same,Potency,[9],inactive
same,Potency,[15],inactive
same,Potency,[16],inactive
same,Potency,[10],inactive
same,Potency,[11],inactive
same,Potency,[12],inactive
same,Potency,[13],inactive
same,Potency,[14],inactive
Nc1ccc2c(c1)CN1C(=O)c3ccccc3C1=N2,Potency,[1],0.13 µM (active)
same,Potency,[2],6.57 µM (active)
same,activation,[18],5.53% [at 13.5 µM] (inactive)
same,"activity change, negative = cytotoxicity",[4],-28.3% [at 13.5 µM] (inactive)
same,"activity change, negative = cytotoxicity",[5],-20.3% [at 13.5 µM] (inactive)
same,Potency,[8],10.4 µM (active)
same,"activity change, negative = inhibition",[11],-18.2% [at 19 µM] (inactive)
same,activation,[12],25.8% [at 19 µM] (inactive)
same,"activity change, negative = inhibition",[14],-0.331% [at 18.9 µM] (inactive)
O=C(N/N=C/c1ccccc1O)c1ccncc1,Potency,[1],6.68 µM (active)
same,Potency,[2],inactive
same,Potency,[3],inactive
same,Potency,[18],inactive
same,Potency,[19],inactive
same,Potency,[4],7.93 µM (active)
same,Potency,[5],inactive
same,Potency,[6],inactive
same,Potency,[20],inactive
same,Potency,[8],inactive
same,Potency,[15],inactive
same,Potency,[16],inactive
same,Potency,[10],inactive
same,Potency,[11],inactive
O[C@@H](c1cc(C(F)(F)F)nc2c(C(F)(F)F)cccc12)[C@H]1CCCCN1,Potency,[1],inactive
same,Potency,[2],16.9 µM (active)
same,Potency,[3],inactive
same,Potency,[18],inactive
same,Potency,[19],inactive
same,Potency,[4],inactive
same,Potency,[5],inactive
same,Potency,[7],3.65 µM (active)
same,Potency,[8],10.7 µM (active)
same,Potency,[13],inactive
same,Potency,[14],inactive
